HDAC3 inh – inhibitors of human histone deacetylase 3; inhibition, % at 8.3 µM; AID 2718; recombinant HDAC3, fluorogenic peptide/trypsin coupled, fluorescence; actives 0.15% (n = 320,000); in the data active = inhibition above about 26%, passing the limit was not always enough
PvdQ acylase – P. aeruginosa PvdQ acylase inhibition; purified PvdQ acylase, fluorescence plate reader; inhibition, % at 10 µM; actives 0.063% (n = 340,000); in the data active = inhibition above about 30%, passing the limit was not always enough;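 also: 0% = vehicle neutral wells and 100% = reference inhibitor wells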
Mot1-301 SUMO – blocks SUMOylation pathway, rescuing yeast Mot1-301 growth | growth rescue, % at 18.8 µM | S. cerevisiae Mot1-301 growth rescue, ATP luminescence, 38.5C; percent above DMSO median, 100 means doubled | actives 1% (n = 320,000) | AID 2716;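 active = every valid replicate shows activation above 250% relative to neutral control wells; inactive = the rest, any valid replicate at or below 250%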;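 also: OY570 slx delta 5 strain wells were the positive control but not used for scaling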
p-CIP stab down – p/CIP protein destabilization; F442A p/CIP-EGFP cells, EGFP fluorescence, 16 h; decrease of EGFP signal, % at 10 µM; actives 0.01% (n = 290,000); AID 1984;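 active = EGFP signal decrease of at least 30% at 10 µM or well 3 SD below plate mean, unless failing retest; inactive = the rest, including hits failing retest or dose response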
GASC-1 inh – human JMJD2C demethylase inhibition; GST-JMJD2C(1-420) H3K9me3 demethylation, DELFIA europium; actives 0.069% (n = 330,000); Q9H3R0; inhibition, % at 2.35 µM;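 active = more than half of a compound's replicate wells show inhibition beyond 50%, single wells judged on their own value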;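 also: signal counts dimethyl H3K9 product captured on neutravidin plate; 0% = median of DMSO wells and 100% = 0.3 times that DMSO median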
PHOSPHO1 inh – PHOSPHO1 (human) inhibition; Q8TCT1; recombinant PHOSPHO1, absorbance phosphatase assay; inhibition, % at 13.3 µM; actives 1.1% (n = 290,000); in the data active = inhibition above about 60%
An asterisk follows results filed as active; . = no result shown; + = active, no number. In the library only some 2.2% were active in any assay of this set; here they are far more common.

SMILES	HDAC3 inh	PvdQ acylase	Mot1-301 SUMO	p-CIP stab down	GASC-1 inh	PHOSPHO1 inh
CCOc1ccc(C(=O)NC(C(=O)NCC(c2cccs2)N(C)C)C(C)C)cc1 (stereo not drawn)	8	0	20	.	-4	.
O=[N+]([O-])c1ccccc1OCC(O)CN1CCN(CC(O)COc2ccccc2[N+](=O)[O-])CC1 (stereo not drawn)	-2	-9	-5	8	-8	8
CCCn1c(N)c(C(=O)COC(=O)CCNS(=O)(=O)c2ccccc2F)c(=O)[nH]c1=O	-16	9	-25	.	8	.
Oc1ccc(C23CC4CC(CC(C4)C2)C3)cc1O	-5	-7	648*	-4	3	26
CCCCCC(=O)N(O)C1CC(=O)N(c2ccccc2)C1=O (stereo not drawn)	75*	-10	130	-7	2	5
O=C(NCCS(=O)(=O)N1CCc2ccccc2C1)c1ccccc1	-6	-10	-3	.	11	.
N#CC1=C2SCN(c3ccc(F)cc3)CN2C(=O)CC1c1cccc(F)c1 (stereo not drawn)	5	11	21	-2	0	64*
CCOC(=O)COc1ccc(S(=O)(=O)NCC2CCCO2)cc1 (stereo not drawn)	-2	-7	15	-4	3	197*
COc1ccc(C(=O)C2=NN(C(C)=O)CC2c2ccco2)cc1 (stereo not drawn)	0	-8	-14	8	-6	-3
Nc1nc(Nc2ccccc2F)nc(NCc2ccco2)c1[N+](=O)[O-]	9	-1	304*	-2	-5	17
CC(C)(C)NS(=O)(=O)c1ccc(NC(=O)C(Sc2ccccc2)c2ccccc2)cc1 (stereo not drawn)	29*	22	.	-14	-7	46
CC[n+]1c(/C=C2\C=C(C)CC(C)C2)sc2ccccc21 (stereo not drawn)	-1	-1	-14	-1	-11	102*
Cc1ccc(/C=c2/sc3nnc(-c4ccccc4Cl)n3c2=O)o1	4	1	-4	-6	4	92*
Cn1c(=O)c2c(ncn2CC(=O)OCc2ccccc2)n(C)c1=O	0	-6	1	9	-1	-9
CCCC1CCC(c2nc(-c3cccnc3)no2)CC1 (stereo not drawn)	5	-7	24	-5	-3	11
CCC1=NN2C(=N)/C(=C\c3ccc(OCc4cc(=O)n5nc(CC)sc5n4)c(OC)c3)C(=O)N=C2S1	.	14	.	1	-32	6
CC(CN1CCN(C)CC1)OC(=O)c1ccccc1Cl (stereo not drawn)	2	-6	346*	7	-1	-8
C=CCc1ccc(OCCCCCN2CCOCC2)c(OC)c1	-3	-19	276*	1	-12	14
COc1ccccc1C(=O)Nc1nnc(SCC(=O)NC2CCCC2)s1	-2	1	1	-19	-3	12
COCCNC(=O)Nc1ccc2c(c1)N(C)C(=O)CS2	-4	-10	-18	-4	1	14
CC1Cc2ccccc2N1C(=O)c1ccc(F)c(S(=O)(=O)N2CCOCC2)c1 (stereo not drawn)	1	8	19	.	9	.
COC(=O)c1cc(S(=O)(=O)NC2CCC(C)CC2)cn1C (stereo not drawn)	-8	-9	-12	0	9	64*
Cc1ccc(C(=O)Nc2cccnc2N2CCN(C)CC2)cc1	2	-7	-2	10	0	-8
O=c1ccc2cc3c([nH]c4ccc(Br)cc43)oc-2c1O	38*	-33	-20	-15	31	7
O=C1NC2(CCCCC2)C(=O)N1CCS(=O)(=O)Oc1ccc(Br)cc1	9	-19	7	-9	3	48
SMILES	HDAC3 inh	PvdQ acylase	Mot1-301 SUMO	p-CIP stab down	GASC-1 inh	PHOSPHO1 inh
O=c1c2ccccc2sn1-c1ccccc1	49*	16	-19	-13	-6	-48
O=C(c1ccccc1C(=O)N1CCN(c2ccccc2F)CC1)N1CCN(c2ccccc2F)CC1	4	-10	10	-1	-2	-31
Cc1cc(=O)[nH]c2ccc(S(=O)(=O)N3CCOCC3)cc12	3	-11	3	-10	-18	73*
CCOC(=O)c1cc(C#N)c(SCC(=O)c2cc(C#N)c(SC)nc2C)nc1C	-8	-9	-2	-10	3	73*
CC(C)CSc1nc2c(c(=O)[nH]c(=O)n2C)n1CC(O)COc1cccc2ccccc12 (stereo not drawn)	.	-17	.	-18	-21	88*
CCC(CC)c1nnc(NC(=O)c2cc(C(=O)OC)cc([N+](=O)[O-])c2)s1	-2	7	400*	-2	3	8
CCSc1nc2sc3c(c2c(=O)n1C1CCCCC1)CCN(C)C3	.	-4	.	-25	.	60*
O=C(NCc1ccccn1)C1CC(c2ccc(F)cc2)=NO1 (stereo not drawn)	-12	-8	-5	5	3	9
COc1cc(/C=C2\SC(=S)N(Nc3ncc(C(F)(F)F)cc3Cl)C2=O)ccc1O	-3	-6	-7	-108	-31	73*
Cc1cccc(/C=N/NC(=O)C(C)Nc2cccc3ccccc23)n1 (stereo not drawn)	9	0	0	0	-3	80*
CC1CC(C)CN(CCCNC(=O)c2ccc(CNS(=O)(=O)c3ccc(F)cc3)cc2)C1 (stereo not drawn)	5	-11	-2	-6	1	75*
CCC(C)CCN1C(N(C)C)=NC[C@@H]1C (stereo partly drawn)	-10	6	318*	.	-1	.
COc1ccc(OC)c(CCNC(=O)C(C)n2nc(C)c3c(C)n(-c4ccc(C)cc4)nc3c2=O)c1 (stereo not drawn)	-1	5	-9	-38	2	41
O=C(CCCCn1ccc(=O)[nH]c1=O)Nc1ccc(O)c(C(=O)O)c1	.	-11	.	.	.	.
CCc1cc(C(=O)N2CCOCC2)c(NC2=NS(=O)(=O)c3ccccc32)s1	1	-16	161	-8	-5	84*
COc1ccc2c3c(cccc13)C(=O)N(O)C2=O	0	10	-22	6	-3	6
CCOC(=O)c1ccc(Cl)c(NC(=O)c2ccc(-c3ccccc3)cc2)c1	6	5	2	1	-1	66*
Cc1nn(CCc2n[nH]c(=S)n2C)c(C)c1Br	8	6	0	6	-3	85*
COc1ccc(S(=O)(=O)NCCc2c[nH]c3ccc(C)cc23)cc1	1	-11	-20	-9	5	-2
C#CCNc1cc(C)nc2ncnn12	2	-3	-3	-15	5	-8
CC(C)=CC(=O)OCc1cc([N+](=O)[O-])cc2c1OCOC2	-7	-7	-2	12	11	28
Cc1[nH]c2ccccc2c1NC(=O)CN1CCN(Cc2ccc3c(c2)OCO3)CC1	.	.	.	-13	-10	97*

Screening data as filed in PubChem BioAssay.
